A selection: hits, their analogues and other compounds. The true share with any hit is near 19%.
HT1080 IDH1KD tx: qHTS for induction of synthetic lethality in tumor cells producing 2HG: qHTS for the HT-1080-IDH1KD cell line; HT-1080 IDH1 knockdown viability, ATP luminescence, 48 h; Potency, µM (top dose mostly 46.1 µM), for inactives: at the highest dose activity, negative = toxicity, hits mostly cytotoxic; 360,000 compounds, 2% hits; AID 686971, 2013;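 also: 0% = DMSO wells and -100% = cell-free medium wells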
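Using the IDH1-knockdown HT-1080 line run in the same batch and compound series as the NT line, viability after 48 h at 37 °C was determined by CellTiter-Glo luminescence and expressed as % activity.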
KB-V1 cytotox: qHTS assay for MDR1-selective chemotherapeutics: Primary screen using the drug-selected MDR subline cells KB-V1; AID 1347076, 2019; Potency, µM (series often up to 46.1 µM), hits mostly cytotoxic; 400,000 compounds, 3.4% hits; KB-V1 MDR cells viability, CellTiter-Glo, 72 h; also: nearly all actives have a fitted effect of over 60% in size
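In this primary screen, KB-V1 cells overexpressing P-gp are incubated with library compounds (lowest to highest concentration) for 72 h at 37 degrees C before a luminescent ATP viability read.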
TDP1 cell CPT: qHTS for Inhibitors of human tyrosyl-DNA phosphodiesterase 1 (TDP1): qHTS in cells in presence of CPT; 420,000 compounds, 12% hits; Potency, µM (doses to about 46.2 µM), for the others: at the top dose activity change, negative = growth inhibition, usual class: inhibitors; AID 686979, 2013; chicken DT40 Tdp1-/-;hTDP1 cells + 20 nM CPT, ATP luminescence, 48 h; also: nearly all actives have a fitted effect of over 55% in size
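Chicken DT40 Tdp1-/- cells stably complemented with human TDP1 were seeded at 400 cells/well in medium containing 20 nM camptothecin, exposed to pin-transferred compounds, and grown at 37 °C for at least 48 hr. Viability was read as ATP luminescence.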
TDP1 cell noCPT: qHTS for Inhibitors of human tyrosyl-DNA phosphodiesterase 1 (TDP1): qHTS in cells in absence of CPT; DT40 Tdp1-/- hTDP1 cells, no CPT, ATP luminescence, 48 h; Potency, µM (highest dose often 46.2 µM), inactives show at the top dose activity change, negative = growth inhibition, hits mostly inhibitors; 420,000 compounds, 15% hits; AID 686978, 2013; also: nearly all actives have a fitted effect of over 55% in size
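Chicken DT40 Tdp1-/- cells stably complemented with human TDP1 were seeded at 400 cells/well with DMSO in place of 20 nM camptothecin. After compound pinning, cells grew at least 48 hr at 37 °C; viability read by CellTiter-Glo luminescence.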
KB-3-1 tox: qHTS assay for MDR1-selective chemotherapeutics: Primary screen using the parental adenocarcinoma cell KB-3-1; KB-3-1 viability, CellTiter-Glo ATP luminescence, 72 h; Potency, µM (series often up to 46.1 µM), most hits filed as cytotoxic; 400,000 compounds, 1.4% hits; AID 1347075, 2019; also: nearly all actives have a fitted effect of over 60% in size
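KB-3-1 parental drug-naive adenocarcinoma cells in DMEM/10% FBS, incubated 72 h at 37 C with pin-transferred compounds across a concentration series. Viability by CellTiter-Glo luminescence; concentration-response curves fitted after normalization.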
HT1080NT lethal: qHTS for induction of synthetic lethality in tumor cells producing 2HG: qHTS for the HT-1080-NT fibrosarcoma cell line; HT-1080-NT fibrosarcoma viability, CellTiter-Glo ATP luminescence, 48 h; Potency, µM (series often up to 46.1 µM), without a hit: at the highest dose activity, negative = less viability, most hits filed as cytotoxic; 360,000 compounds, 1.6% hits;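 also: NT is the 2HG producing partner of a matched IDH1 knockdown line; 0% = DMSO-treated cells and -100% = media-only wells without cells; nearly all actives have a fitted effect of over 55% in size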
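HT-1080-NT fibrosarcoma cells (2HG-overproducing), 750 cells/well in RPMI with 5% FBS, dosed after 2 h and incubated 48 h at 37C. CellTiter-Glo luminescence normalized to DMSO and no-cell wells; concentration-response curves fitted and classed.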
An asterisk follows results filed as active; i = inactive; ? = inconclusive; · = no result shown; [ ] = dose if it differs, or a comment. Calls follow the shape of the dose curve; as a rule, active = well fitted curve in the direction sought with a large enough effect; inconclusive = small, poorly fitted or top-dose-only effect, or another doubt; inactive = no such curve, though single readings can be large; an effect the other way counts as inactive or inconclusive. Unless noted, % is scaled to controls: 0 for no effect and ±100 for the full control effect; potency is read from the fitted curve at half-maximal effect.

SMILES	HT1080 IDH1KD tx	KB-V1 cytotox	TDP1 cell CPT	TDP1 cell noCPT	KB-3-1 tox	HT1080NT lethal
CCOC(=O)c1c(C)c(-c2ccccc2)n(CC(=O)NCCC(C)C)c1C	6%	i	?	10µM*	i	13%
Cc1ccc(OCC(=O)NNC(=O)c2ccc(F)c(S(=O)(=O)N3CCOCC3)c2)cc1C	5%	?	-24%	-9%	i	14%
COc1cccc(NC(=O)CN(C)C(=O)CC(NC(=O)c2ccccc2Cl)c2ccccc2)c1 (stereo unspecified)	4%	i	-2%	7%	i	0%
CCOc1cc(/C=C2/SC(=S)N(Cc3ccccc3)C2=O)ccc1O	-1%	i	?	?	i	-10%
CCCCCCSc1ccc(-c2nc3ccc(C)cn3c2NCCCC)cc1OC	?	21µM*	12µM*	9.2µM*	?	21µM*
CC1CCCCN1CCCNC(=O)Cn1ncc2c3ccccc3n(Cc3ccccc3F)c2c1=O (stereo unspecified)	·	i	?	18µM*	i	·
CCC(C)Sc1oc(-c2ccco2)nc1S(=O)(=O)c1ccc(Cl)cc1 (stereo unspecified)	·	i	18µM*	?	i	·
Cc1cccc(OCCCC(=O)NC(C)C)c1	-3%	i	-6%	23µM*	i	1%
CCOc1ccccc1NC(=O)C(=O)N/N=C/c1cc(Br)ccc1O	?	i	?	10µM*	?	?
COC(=O)c1c(C)sc(-c2c(-c3cccc(Cl)c3)[nH]c3c2c(=O)[nH]c(=O)n3C)c1O	·	i	?	?	i	·
CCC(=O)N1c2ccccc2CC1C(=O)NCCN1CCN(c2cccc(Cl)c2)CC1 (stereo unspecified)	·	i	23µM*	?	i	·
COc1cccc(CNC(=O)CCn2cccn2)c1	·	i	9%	1%	i	·
Cc1c(NC(=O)c2ccc(Cl)cc2)cc(C(C)C)c(O)c1S(=O)(=O)c1ccc(Cl)cc1	·	i	?	?	i	·
O=C(COC(=O)c1cc(S(=O)(=O)N2CCCC2)ccc1O)Nc1ccc(F)cc1F	13%	i	-2%	-10%	i	6%
COc1cc(/C=C(/C#N)c2nc(-c3cc4ccccc4oc3=O)cs2)ccc1O	·	i	-2%	2.9µM*	i	·
CCOc1ccc(C(=O)Nc2ccc3c(c2)N(C(C)=O)CCC3)cc1OCC	·	·	?	21µM*	·	·
C#CCNC(=O)c1cc2c(Br)ccc(Br)c2nc1N	-6%	i	-2%	-19%	i	10%
COc1ccc(S(=O)(=O)N2CCN(c3c(C)cccc3C)CC2)cc1OC	-13%	i	?	-19%	i	-11%
COc1ccc(C(=O)Oc2cc(-c3ccc(OC)c(OC)c3)cc(=O)c3c(C)oc(C)c23)cc1	·	i	?	18µM*	i	·
Cc1ccc(C)n1-c1cccc(S(=O)(=O)N2CCOCC2)c1	-23%	i	-1%	?	i	-10%
C[C@H](c1ccccc1)N1C[C@H](COCc2ccccc2)Oc2cc(N3CCC[C@H]3CO)ccc2S1(=O)=O	-16%	i	?	?	i	-14%
CCCCCCCCOC(=O)c1cc([N+](=O)[O-])c(Sc2ncnc3nc[nH]c23)c([N+](=O)[O-])c1	13µM*	?	2.6µM*	3.3µM*	?	?
CCOC(=O)c1sc2ncn(CC(=O)Nc3ccc(C)cc3C)c(=O)c2c1C	·	?	-15%	-9%	i	·
Cc1ccc(NC(=O)COC(=O)c2ccc3c(c2)OCCO3)cc1	1%	?	-26%	-19%	i	3%[9.24 µM]
CC(C(=O)O)c1ccc2c(c1)CC(=O)c1ccccc1S2 (stereo unspecified)	·	·	-2%	-11%	·	·
SMILES	HT1080 IDH1KD tx	KB-V1 cytotox	TDP1 cell CPT	TDP1 cell noCPT	KB-3-1 tox	HT1080NT lethal
COc1ccc(Cn2ccnc2SCC(=O)Nc2ccc(C)cc2C)cc1	·	·	-15%	-21%	·	·
Cc1ccsc1/C=N\NC(=O)c1n[nH]c2c1CCC2	7.3µM*	4.6µM*	3.3µM*	3.3µM*	3.3µM*	6.5µM*
Cc1cc(C(=O)N2CCN(c3ncccn3)CC2)c(C)o1	-28%	i	13µM*	23µM*	i	8%[9.24 µM]
Cc1ccc(C2c3[nH]c4ccccc4c3C[C@H]3C(=O)N(c4ccccc4C(=O)NCCCN4CCOCC4)C(=O)N23)cc1 (stereo partly specified)	29µM*	i	12µM*	?	i	?
COC(=O)COc1cccc(NC(=O)c2ccc(Cl)cc2)c1	11%	i	?	?	i	2%
Cc1ccc(C(=O)Nc2ccc3c4c(cccc24)CC3)cc1[N+](=O)[O-]	9%	i	?	?	i	18%
O=C(NCc1ccccc1)c1ccc2c(c1)N(Cc1ccc(F)cc1)CCS2	·	i	?	18µM*	?	·
CC(C(=O)N1CCN(c2ccc(Cl)cc2)CC1)c1ncc(C(F)(F)F)cc1Cl (stereo unspecified)	?	i	18µM*	23µM*	i	-13%[9.24 µM]
CCC(C)NC(=O)c1cn(CC)c2cc(N3CCN(C(=O)c4ccco4)CC3)c(F)cc2c1=O (stereo unspecified)	-15%	i	16µM*	13µM*	i	-22%
Cc1ccc(NC(=O)c2cc3c(s2)CCC3)cc1S(=O)(=O)N1CCOCC1	-25%	i	?	?	?	-11%
CCc1ccccc1Nc1nc2ccccc2n2cnnc12	·	i	?	?	i	·
Cc1cnc(NC(=O)Cc2ccc(S(=O)(=O)N3CCOCC3)s2)s1	19%	23µM*	3%	?	i	10%
CN(C)c1ccc(C=O)c(O)c1	·	i	0%	-3%	i	·
Cc1ccccc1OCC(O)Cn1c(N2CCCCC2)nc2c1c(=O)[nH]c(=O)n2C (stereo unspecified)	-3%	i	?	8.2µM*	i	2%
O=C(Nc1ccn(CC(=O)N2CCN(c3ccccn3)CC2)c(=O)n1)OCc1ccccc1	1%	?	9%	-27%	i	30%
Cc1nc(-c2ccc(F)cc2)sc1CCNC(=O)c1ccccc1C(F)(F)F	·	i	?	?	i	·
Cn1c(=O)c2c(nc(N3CCCCCC3)n2Cc2cccc3ccccc23)n(C)c1=O	-29%	?	?	26µM*	18µM*	-5%
